Reference: PubChem BioAssay (NCI)
Where “and” joins values, the source holds several entries; their conditions need not be identical. Equal entries are not always repeated. Compounds without any hit were thinned out: in the full panel of roughly 79,000, 15% have a hit. Calls of active or inactive are those of the source. Rule as the data show it: active = growth inhibition above about 70%; inactive = the rest.

Tests used:
[1] = NCI Yeast Anticancer Drug Screen. Data for the rad50 strain (AID 155);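 also: 0% = growth of vehicle-only cultures of the same strain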; conditions: S. cerevisiae rad50 strain growth inhibition, active compounds read high; at 50.0 µM unless noted
Method in brief: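 Vehicle-treated cultures provide the reference for the growth inhibition reported for compound-exposed, repair-deficient yeast.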

[2] = NCI Yeast Anticancer Drug Screen. Data for the mec2-1 strain (AID 157); conditions: S. cerevisiae mec2-1 strain, active compounds read high; at 50.0 µM unless noted
Method in brief: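 Readout is yeast growth inhibition, normalised to vehicle-treated controls, in the mec2-1 strain exposed to compound.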

[3] = NCI Yeast Anticancer Drug Screen. Data for the sgs1 mgt1 strain (AID 161);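 also: 0% = growth of cultures given vehicle only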; conditions: S. cerevisiae sgs1 mgt1 strain, active compounds read high; at 50.0 µM unless noted
Method in brief: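 Compounds are added to genetically altered yeast, and growth is compared with cultures given vehicle alone to give percent inhibition.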

[4] = NCI Yeast Anticancer Drug Screen. Data for the cln2 rad14 strain (AID 165);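 also: 0% = growth equal to vehicle treated cultures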; conditions: S. cerevisiae cln2 rad14 strain, active compounds read high; at 50.0 µM unless noted
Method in brief: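 Relative to vehicle controls, growth inhibition of compound-treated cln2 rad14 yeast was recorded.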

[5] = NCI Yeast Anticancer Drug Screen. Data for the bub3 strain (AID 167); conditions: S. cerevisiae bub3 mutant strain, active compounds read high; at 50.0 µM unless noted
Method in brief: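 Mutant yeast screening strain plus compound; vehicle-treated cultures serve as the 0% inhibition reference.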

[6] = NCI Yeast Anticancer Drug Screen. Data for the mlh1 rad18 strain (AID 175); conditions: S. cerevisiae mlh1 rad18 strain growth inhibition, active compounds read high; at 50.0 µM unless noted
Method in brief: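 Test agents were incubated with a yeast strain of defined genotype (DNA damage repair defect). Inhibition of growth was derived by comparison with vehicle-exposed cultures.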

Measured: growth inhibition

CC(C#N)C(=O)O (configuration not stated)
inactive: [1] -3.55% | [2] -5.85% | [3] -15.7% | [4] -8.15% | [5] -8.15% | [6] -18.5%

NC(=O)C(N)CC12CC3CC(CC(C3)C1)C2 (configuration not stated)
inactive: [1] -6% | [2] -18.2% | [3] -10.6% | [4] 17.7% | [5] 10.7% | [6] -4.7%

COc1cc2c3cc1Oc1cc(ccc1O)C[C@@H]1c4c(cc(OC)c(O)c4Oc4ccc(cc4)C[C@@H]3[N+](C)(C)CC2)CC[N+]1(C)C
inactive: [1] -23.2% | [2] -43.1% | [3] -40.4% | [4] 68.6% | [5] -35.6% | [6] 6.7%

CC1(C)OC2COC(OCc3ccccc3)C(OCc3ccccc3)C2O1 (configuration not stated)
inactive: [1] 17.4% | [2] 8.1% | [3] 26.8% | [4] 7.35% | [5] -8.7% | [6] 19%

Nc1nnc2nc(C(C(=O)c3ccc(F)cc3)c3nc4nnc(N)n4[nH]c3=O)c(=O)[nH]n12
inactive: [1] 15.1% | [2] 4.15% | [3] -10.2% | [4] 8.45% | [5] 0.2% | [6] 18.8%

Cc1ncc(C(N)=S)c(N)n1
inactive: [1] 9.95% | [2] -0.05% | [3] -0.15% | [4] -47.4% | [5] -8.55% | [6] 14.3%

COc1ccc(/C=N/NC(=O)c2sc(=S)n(-c3ccccc3)c2N)cc1
inactive: [1] 2.9% | [2] -0.45% | [3] -40.1% | [4] -16.9% | [5] -17.1% | [6] -7.5%

COc1ccc(C2CC(=O)N(c3ncccn3)C(=O)C2)cc1
inactive: [1] 14.5% | [2] 8.4% | [3] 10% | [4] -13.7% | [5] -12.3% | [6] 5.25%

CCOC(=O)c1ccc(N)nc1
inactive: [1] -3.75% | [2] -3.3% | [3] 5.35% | [4] -13% | [5] 7.95% | [6] 18.6%

CN(C)c1ccc(/C=C(\C#N)c2ccc(F)cc2)cc1
inactive: [1] -2.65% | [2] -1.8% | [3] 3.05% | [4] -26.6% | [5] -6.75% | [6] -17.8%

O=C(O)/C(=C/c1cccs1)c1ccc(F)cc1
inactive: [1] 19.1% | [2] 12.2% | [3] 15% | [4] 28.9% | [5] -3.2% | [6] 3.75%

CCOC(=O)CON=c1c2ccccc2ccc2ccccc12
inactive: [1] 4.05% | [2] -5.85% | [3] -22.5% | [4] 3.4% | [5] -10.2% | [6] -2.45%

Cc1cc(O)c(C)c(C)c1O
inactive: [1] -4.1% | [2] -12.6% | [3] -6.95% | [4] -12.4% | [5] 4% | [6] 8.85%

O=c1[nH]c2nc3ccccc3c(=O)n2nc1Cc1ccccc1
inactive: [1] -15.7% | [2] -19.6% | [3] -8.6% | [4] -2.05% | [5] -13.3% | [6] 0.7%

C=CCS(=O)(=O)CC=C
inactive: [1] 23.9% | [2] -12.5% | [3] -7.3% | [4] 3% | [5] -15.6% | [6] 17.9%

Clc1ccc(-c2c(C3=NCCCN3)nnn2-c2ccc(Cl)cc2)cc1
inactive: [1] -16.6% | [2] -17.9% | [3] -10.9% | [4] 11.7% | [5] -3.6% | [6] -25.7%

Cc1ccccc1C(=O)c1ccccc1C
inactive: [1] -16.3% | [2] -9.95% | [3] -7.2% | [4] -34% | [5] -1.55% | [6] -9.9%

CN1CCN(C2c3ccccc3OC(C)(C)C2O)CC1 (configuration not stated)
inactive: [1] -23.9% | [2] -14% | [3] -14.8% | [4] -25.8% | [5] -15.7% | [6] 8.8%

Nc1cc(N)c(N)cc1N
inactive: [1] -30.1% and -6.2% | [2] 16.8% and -29.1% | [3] 13% and -4.9% | [4] -1.7% and 21.8% | [5] 41.7% and -13.9% | [6] 15% and 8.75%

CC(C)C(=O)NCC[C@@H](CNC(=O)OC(C)(C)C)NC(=O)OC(C)(C)C
inactive: [1] 20.1% | [2] -3.1% | [3] 38.6% | [4] -3.85% | [5] 28.7% | [6] 34.5%

N#Cc1c[nH]c(=O)[nH]c1=O
inactive: [1] -25.3% | [2] -25.4% | [3] -13.4% | [4] 2.15% | [5] 1.85% | [6] -45.6%

CC1(C)Oc2nc[nH]c(=O)c2C1c1ccccc1 (configuration not stated)
inactive: [1] 2.55% | [2] -4.5% | [3] -0.4% | [4] -20.1% | [5] -19.4% | [6] 5.35%

CC(C)(C)C(C)(C)SSC(C)(C)C(C)(C)C
inactive: [1] 6.05% | [2] 12.4% | [3] 18.8% | [4] 7.4% | [5] 15.7% | [6] 25.5%

COc1ccc2c(c1)[n+](=O)c(C(=O)CC(=O)C(=O)Nc1cccc(C)c1C)c(C)n2[O-]
inactive: [1] 2.35% | [2] 13.3% | [3] -9.55% | [4] 9.45% | [5] 5.3% | [6] 14.8%

COC(=O)c1ccc(SCCC(=O)CN2C(=O)c3ccccc3C2=O)cc1
inactive: [1] 18.9% | [2] 8.5% | [3] 17.1% | [4] 23.1% | [5] 4.1% | [6] 27.8%

N#Cc1ccc(OC(=O)Nc2ccc(F)cc2)cc1
inactive: [1] -4.1% | [2] -14.2% | [3] 12.2% | [4] 18.6% | [5] 10.7% | [6] 8.8%

CCCCC(OC(=O)c1ccccc1)c1cc(OC(=O)c2ccccc2)c2c(c1OC(=O)c1ccccc1)CC(C)=C(C)C2 (configuration not stated)
inactive: [2] 49.6% | [4] 53.4% | [5] 48.2% | [6] 56.2%
active: [1] 84% | [3] 99%

O=C(C[n+]1ccccc1)c1ccc(O)c(I)c1
inactive: [1] -5.4% | [2] 7.65% | [3] 21.9% | [4] 21.7% | [5] 0.35% | [6] 7.4%

CC(C)CCOB(OCCC(C)C)OCCC(C)C
inactive: [1] -25.9% | [2] -40.1% | [3] -6.6% | [4] 2.45% | [5] -26.6% | [6] -23.2%

c1ccc(N=c2sc3ccccc3nc2Nc2ccccc2)cc1
inactive: [1] 5.65% | [2] -37.8% | [3] -34.4% | [4] -64.8% | [5] -23.3% | [6] -48.9%

Cc1ccc(/C=C(/c2ccccc2)C(CC(=O)O)C(=O)O)cc1 (configuration not stated)
inactive: [1] -4.75% | [2] -11.3% | [3] -6.85% | [4] -44.7% | [5] -6.35% | [6] -14.5%

NCCS(=O)(=O)O
inactive: [1] 1.8% | [2] 8.7% | [3] 7.7% | [4] 19.8% | [5] -5.6% | [6] -6.95%

Oc1ccc(-c2c3ccccc3c(-c3ccc(O)cc3)c3ccccc23)cc1
inactive: [1] -0.85% | [2] -9.6% | [3] -31.6% | [4] -7.2% | [5] -9.15% | [6] 1.15%

O=C(O)c1ccc(Cl)o1
inactive: [1] 7.7% | [2] -3.6% | [3] -23.1% | [4] -1.05% | [5] 10.1% | [6] 5.6%

CCCSc1nn2cc(NC(=O)OC)nc2s1
inactive: [1] -13.5% | [2] -8.7% | [3] -3.75% | [4] -24.5% | [5] 7.05% | [6] -6.5%

O=C(NC(Cc1ccc(I)cc1)C(=O)O)c1ccc(Br)cc1 (configuration not stated)
inactive: [1] -4.3% | [2] -5.65% | [3] 2.8% | [4] 12.1% | [5] -9.4% | [6] -0.9%

CCOC(=O)NNC(=O)Nc1ccc(O[Si](C)(C)C)cc1
inactive: [1] 13.4% | [2] 10% | [3] 10.3% | [4] 17.1% | [5] 9.75% | [6] 10.9%

O=C(CCl)Oc1ccc2ccccc2c1
inactive: [1] 27.1% | [2] -2.05% | [3] -8.05% | [4] 8.25% | [5] 13.1% | [6] 31.4%

Cc1ncc([N+](=O)[O-])n1CC(O)Cn1cnc([N+](=O)[O-])n1 (configuration not stated)
inactive: [1] -19% | [2] -6.5% | [3] -1.75% | [4] -4.2% | [5] -4.35% | [6] -31.4%

C=C(c1c(C)cccc1OC(C)=O)c1c(C)cccc1OC(C)=O
inactive: [1] -8.8% | [2] -10.6% | [3] -0.6% | [4] -9.1% | [5] 17.3% | [6] -6.55%

COC1OC(CO)C(O)C(Nc2ccc([N+](=O)[O-])cc2[N+](=O)[O-])C1O (configuration not stated)
inactive: [1] 7.2% | [2] 1.05% | [3] 19.1% | [4] -53.6% | [5] -10.8% | [6] 1.1%

CCN(CC)c1ccc2cc(C(=O)Nc3ccccc3)c(=N)oc2c1
inactive: [1] 15.5% | [2] 5.45% | [3] 1.8% | [4] 13.7% | [5] -20.2% | [6] -39.1%
